Source: PubChem BioAssay AID651820 (National Center for Advancing Translational Sciences (NCATS), 2012)
The whole screen tested about 340,000 compounds, of which about 12,000 (3.5%) were called active. Another 18% or so got no clear call; they are omitted. The call rests on the fitted dose curve; in most records, active means well fitted inhibition curve with a large enough effect; inconclusive means small, poorly fitted or top-dose-only effect, or another doubt; inactive means no such curve, though single readings can be large or run the other way. This excerpt belongs to a sample that is enriched for actives.

Assay: qHTS Assay for Inhibitors of Hepatitis C Virus (HCV)
Conditions: Huh7.5.1 HCVcc-Cre infection, luciferase reporter, 44 h; series mostly up to 41.8 µM; activity change, negative = inhibition: at the top concentration
In short: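 Infectious HCVcc-Cre (~0.5 moi) was added to cells just after compound, with cells seeded 4 h earlier at 1,000 per well. Luciferase activity after 44 h culture reported infection; substrate was incubated 15 min at room temperature before reading.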
On the % scale 0 is the no-effect control and ±100 the full control effect; potency means the concentration at half of the fitted maximal effect.

| Compound | activity change, negative = inhibition | Potency |
| --- | --- | --- |
| Cc1cc(=O)[nH]c(SCc2ccc(Cl)cc2)n1 | 1.05% (inactive) | – |
| CC(C)c1ccc(NC(=S)NNc2ccc(Cl)c(C(=O)O)c2)cc1 | 8.76% (inactive) | – |
| COc1cccc(C(=O)Nc2c3c(nn2-c2cccc(C)c2C)CS(=O)(=O)C3)c1OC | -22.1% (inactive) | – |
| C[C@H](NC(=O)c1ccccc1Cl)C(=O)OCC(=O)N1CCN(c2ccccc2)CC1 | 12.9% (inactive) | – |
| O=C(CSc1ncn[nH]1)Nc1ccc(Br)cc1Br | -19.4% (inactive) | – |
| Cc1ccc(C(=O)NCCNC(=O)c2cnccn2)cc1 | 4.04% (inactive) | – |
| O=S(=O)(Nc1ccc(-n2cnnn2)cc1)c1ccc(Cl)cc1 | 16.9% (inactive) | – |
| Cc1ccc(S(=O)(=O)N2CCN(C(=O)c3cc(S(=O)(=O)N4CCOCC4)ccc3F)CC2)cc1 | -10.9% (inactive) | – |
| O=C(Nc1ccccc1C(=O)NCC1CCCO1)c1ccccc1F (centres undefined) | 2.29% (inactive) | – |
| CCOC(=O)C1CCN(c2ccc(C(=O)O)cc2[N+](=O)[O-])CC1 | 12.9% (inactive) | – |
| CC(C)Sc1nc(N)nc2c1ncn2C1OC(CO)C(O)C1O (centres undefined) | 5.19% (inactive) | – |
| OCCNc1nc(Nc2ccc(Cl)c(Cl)c2)nc2ccccc12 | – | 10 µM (active) |
| CCCSc1nc(NCc2ccco2)c2c3c(sc2n1)COC(C)(CC)C3 (centres undefined) | -20.9% (inactive) | – |
| CCCc1cc(=O)[nH]c(SCC(=O)c2cc(C)n(CCC)c2C)n1 | -2.25% (inactive) | – |
| COc1ccc(-c2cc(C(F)(F)F)nc(S(C)(=O)=O)n2)cc1OC | – | 10 µM (active) |
| COc1cc(OC)cc(C(=O)NNC(=O)CCOc2ccccc2OC)c1 | 13.4% (inactive) | – |
| CCN(CC)c1ccc(/C=N/NC(=O)CNC(=O)c2cccnc2)cc1 | 5.9% (inactive) | – |
| CN(CCNC(=O)c1cc2c(-c3ccccc3F)nn(C)c2s1)C1CCCCC1 | – | 12.6 µM (active) |
| CC(=O)NCC(=O)NC1CCCc2c1cnn2-c1ccccc1F (centres undefined) | 11.3% (inactive) | – |
| Cc1ccc(C)c(NC(=S)NNC(=S)Nc2ccc(C(C)C)cc2)c1 | – | 5.62 µM (active) |
| CCOc1ccc(CCNC(=O)CN2C(=O)NC3(CCc4ccccc43)C2=O)cc1OCC (centres undefined) | 7.59% (inactive) | – |
| COc1ccc(-c2cc(C(=O)NCCCN3CCCC3=O)c3ccccc3n2)cc1OC | 17% (inactive) | – |
| Cc1cc(C(=O)NC2CCCc3c2cnn3-c2cccc(C)c2C)c(C)o1 (centres undefined) | – | 10 µM (active) |
| COc1cccc(C(=O)Nc2ccc(N3CCN(C(=O)c4ccco4)CC3)cc2)c1 | -26.8% (inactive) | – |
| CCOc1ccc(-c2c(C)n([O-])c3c([n+]2=O)CCCC3)cc1 | 3.27% (inactive) | – |

| Compound | activity change, negative = inhibition | Potency |
| --- | --- | --- |
| Cc1cccc(N2CCN(c3ccc(C(N)=O)cc3[N+](=O)[O-])CC2)c1C | 22.1% (inactive) | – |
| Cc1cc(C(=O)NNC(=O)c2ccccc2O)c(C)o1 | -18.6% (inactive) | – |
| O=C(Nc1c[nH]c(=O)[nH]c1=O)OCc1ccccc1 | 6.8% (inactive) | – |
| CN(C)c1nc(Nc2ccc(Cl)c(Cl)c2)nc(N(C)C)n1 | -6.29% (inactive) | – |
| C#CCOCCOCCOCCNc1nc(N2CCN(C(=O)Cn3cc(CCCCN)nn3)CC2)nc(N2CCN(C(=O)[C@H](CCCCN)n3cc(CCC(=O)O)nn3)CC2)n1 | 19.6% (inactive) | – |
| Cn1nccc1C(=O)NC1CCCc2c1cnn2-c1ccccc1F (centres undefined) | – | 0.891 µM (active) |
| CC1(C)Cc2c(cnn2-c2cccc(F)c2)C(NC(=O)c2cc[n+]([O-])cc2)C1 (centres undefined) | 23.5% (inactive) | – |
| COc1cc(/C=C/C2=CC(C)(C)NC(=S)N2)cc(OC)c1OC | 0.519% (inactive) | – |
| O=C(NCCCN1CCOCC1)c1cc(-c2cccc(O)c2)on1 | 11.8% (inactive) | – |
| CCOc1ccc(-c2nnc3ccc(SC)nn23)cc1 | -21.9% (inactive) | – |
| CN(C)C(=O)CCc1ccc2c3c([nH]c2c1)[C@]1(C)[C@@H](C(=O)N2CCCCC2)C[C@H](CC(=O)NCCC2=CCCCC2)C(=O)N1CC3 | 7.48% (inactive) | – |
| Cc1ccc(NC(=O)c2nc[nH]c2C(=O)N2CCCCC2)c(C(=O)c2ccccc2)c1 | 2.79% (inactive) | – |
| Cc1cccn2c(=O)c3cc(C(=O)NCC4CCCO4)c(=N)n(Cc4ccc(F)cc4)c3nc12 (centres undefined) | – | 5.62 µM (active) |
| COc1ccc(C2CC(c3cccs3)=NN2c2ccc(F)cc2)cc1OC (centres undefined) | -5.17% (inactive) | – |
| Cc1cccc(C)c1Nc1nnc(SCC(=O)NCCCN2CCCC2=O)s1 | -10.2% (inactive) | – |
| COc1ccc(C(=O)NCc2ccc(Cl)cc2)cc1S(=O)(=O)N1CCCC1 | 7.82% (inactive) | – |
| O=C1Cc2cc(S(=O)(=O)Nc3cccc(F)c3)ccc2N1 | 13.7% (inactive) | – |
| CCOc1ccc(Br)cc1S(=O)(=O)Nc1ccc(S(=O)(=O)Nc2cc(C)on2)cc1 | 4.99% (inactive) | – |
| COc1ccc(C(=O)NC2CC(C)(C)Cc3c2cnn3-c2ccccc2C)o1 (centres undefined) | -12% (inactive) | – |
| COc1cccc(C(=O)Nc2ccc(N3CCCC3)cc2)c1 | – | 11.2 µM (active) |
| COc1ccc(/C=C2/C(=O)N(c3ccccc3)N=C2C)c(OC)c1 | 19% (inactive) | – |
| C=CC1C(OC2OC(CO)C(O)C(O)C2O)OC=C(C(=O)OC)C1CC1CC(=O)CC(CC(=O)CCc2ccc(O)cc2)O1 (centres undefined) | 7.56% (inactive) | – |
| COc1ccc(/C=C/C2=CC(C)(C)NC(=S)N2)c(OC)c1 | – | 14.1 µM (active) |
| COc1ccc(-c2cc(C(=O)NCCCN3CCOCC3)no2)cc1 | -3.36% (inactive) | – |
| COc1ccc(C(=O)Nc2ccc(N3CCC(C)CC3)cc2)cc1Br | -25.7% (inactive) | – |

| Compound | activity change, negative = inhibition | Potency |
| --- | --- | --- |
| Cc1ccccc1-n1nc(C)c2cc(C(=O)NC3CC3)sc21 | -26.6% (inactive) | – |
| Cc1nnc(NCCO)c2ccccc12 | 21.6% (inactive) | – |
| CC1CCN(C(=O)CCc2nnc3ccc(NCc4ccco4)nn23)CC1 | 18.5% (inactive) | – |
| CCC1([N+](=O)[O-])COC(c2ccc(C)cc2)OC1 (centres undefined) | 3.04% (inactive) | – |
| O=C(CNc1ccccc1N1CCCC1=O)Nc1cc(Cl)ccc1-n1cncn1 | 0.824% (inactive) | – |
| COc1cc(OC)cc(C(=O)NNC(=O)Cc2cccs2)c1 | -4.33% (inactive) | – |
| Fc1ccccc1-c1cc2cc3c(cc2cn1)OCO3 | -27.8% (inactive) | – |
| O=C(CCN1CCCCC1)NCC(=O)Nc1ccc(Br)cc1C(=O)c1ccccc1 | – | 10 µM (active) |
| NC(=S)NN=C1CCCC(C(F)(F)F)C1 (centres undefined) | 19.4% (inactive) | – |
| CCN(CC)c1ccc(/C=N/NC(=O)c2cnccn2)c(O)c1 | – | 3.55 µM (active) |
| Cc1ccc(Nc2nnc(SCc3ccccc3)s2)cc1 | -17.6% (inactive) | – |
| COc1cc(OC)nc(S(C)(=O)=O)n1 | 5.26% (inactive) | – |
| Cc1cccn2c(=O)c3cc(C#N)c(=NC(=O)c4cccnc4)n(CC4CCCO4)c3nc12 (centres undefined) | 2.8% (inactive) | – |
| Cc1cccc(C(=O)OC(C)C(=O)NC2CCCc3ccccc32)c1O (centres undefined) | 10.8% (inactive) | – |
| COc1ccc(C2CC(c3cccs3)=Nc3ccccc3S2)cc1OC (centres undefined) | – | 11.2 µM (active) |
| COc1ccc(C2CC(c3cccs3)=NN2C(=O)CCC(=O)O)cc1OC (centres undefined) | 4.23% (inactive) | – |
| CCCN(C(=O)COC(=O)CNS(=O)(=O)c1ccc(NC(C)=O)cc1)C1CCS(=O)(=O)C1 (centres undefined) | 18.2% (inactive) | – |
| COc1cc(Br)c(-c2sc(Nc3ccccc3)n[n+]2-c2ccccc2)cc1OC | 5.25% (inactive) | – |
| COC(=O)C1=CO[C@@H](O[C@@H]2O[C@H](CO)[C@@H](O)[C@H](O)[C@H]2O)C2C1C[C@H](O)[C@@H]2C (some centres undefined) | – | 2.51 µM (active) |
| CCC1(c2ccccc2)NC(=O)N(CC(=O)Nc2ccccc2C(=O)NC2CCCC2)C1=O (centres undefined) | -12.5% (inactive) | – |
| Cc1cc([N+](=O)[O-])c(=O)[nH]c1C | 20.7% (inactive) | – |
| CO[C@H]1[C@@H]2C=CO[C@@H](O[C@H]3O[C@@H](CO)[C@H](O)[C@@H](O)[C@@H]3O)[C@@H]2[C@@]2(CO)O[C@@H]12 | 13.9% (inactive) | – |
| Cc1cc(C(=O)CSc2nc(N)cc(=O)[nH]2)c(C)n1CCc1ccc(Cl)cc1 | – | 11.2 µM (active) |
| C=CCCC(=O)N1C[C@H]2CON(C)[C@H]2C[C@H]1c1cccc(Nc2ccccc2)c1 | -15.5% [at 8.37 µM] (inactive) | – |
| O=C(NCCCN1CCOCC1)c1cc(-c2ccc(Cl)cc2)on1 | – | 11.2 µM (active) |

| Compound | activity change, negative = inhibition | Potency |
| --- | --- | --- |
| CSCCC(NC(=O)c1ccco1)C(=O)Nc1cc(C)ccn1 (centres undefined) | 30.5% (inactive) | – |
| CSCCC(NC(=O)COc1ccccc1)C(=O)OCc1ccc(Cl)cc1 (centres undefined) | 25.3% (inactive) | – |
| CCOC(=O)[C@H]1[C@H]2COc3cc(OC)ccc3[C@@H]2N2C(=O)CN(Cc3ccc(Cl)cc3)C(=O)[C@@]12C | 1.97% (inactive) | – |
| CCOC(=O)C1=CN(Cc2ccc(Br)cc2)S(=O)(=O)N(C)C1C (centres undefined) | -2.23% (inactive) | – |
| CC[C@]12c3[nH]c4ccc(OC)cc4c3CCN1C(=O)C(CC(=O)NCCN1CCOCC1)C[C@@H]2C(=O)N1CCN(C(=O)C2CC2)CC1 (some centres undefined) | -14.4% (inactive) | – |
| COc1ccc(C(=O)NC2CCCc3c2cnn3-c2cccc(C)c2C)c(OC)n1 (centres undefined) | – | 2.24 µM (active) |
| O=C(NC1C2CC3CC(C2)CC1C3)c1ccc(N2CCNCC2)c([N+](=O)[O-])c1 (centres undefined) | -6.97% (inactive) | – |
| COCC(C)n1c(SCC(=O)NC2CCCCC2C)nc2ccccc2c1=O (centres undefined) | 9.44% (inactive) | – |
| CCc1ccc(Nc2n[n+](-c3ccccc3)c(-c3cccc(Cl)c3Cl)s2)cc1 | – | 10 µM (active) |
| CN1CCc2c(sc3c2c(NCc2ccco2)nc2nnnn23)C1 | – | 10 µM (active) |
| CCCCCCCCNS(=O)(=O)CCNC1CCCCC1 | -21.1% (inactive) | – |
| CCOc1ncccc1C(=O)NNC(=O)c1cccc(S(=O)(=O)Nc2ccccc2OC)c1 | 3.32% (inactive) | – |
| Cc1ccc(C(=O)c2ccc(N3CCN(C)CC3)c([N+](=O)[O-])c2)cc1 | – | 10 µM (active) |
| O=C(COC(=O)c1ccc(O)cc1O)c1ccc2c(c1)OCCO2 | -6.11% (inactive) | – |
| O=C(NCCS(=O)(=O)N1CCN(c2ccc(F)cc2)CC1)c1ccc2c(c1)OCO2 | -7.36% (inactive) | – |
| CCOC(=O)N1CCN(C(=O)c2cc3c(-c4ccc(Cl)cc4)nn(C)c3s2)CC1 | -20% (inactive) | – |
| COc1ccc(C)cc1NC(=O)c1cc(-c2ccccc2)nc2c1cnn2C(C)C | -27.2% (inactive) | – |
| COc1ccc(NC(=O)CCN2CCCC2)c(OC)c1 | 9.37% (inactive) | – |
| Cc1ccc(C)c(NC(=S)NNC(=O)c2csc(C)c2)c1 | 8.71% (inactive) | – |
| CCOc1ccc(-c2cc(C)[n+](CCN(CC)CC)c(-c3ccc(OCC)cc3)c2)cc1 | – | 11.2 µM (active) |
| CN(CC(=O)NCCc1ccc(S(N)(=O)=O)cc1)CC(=O)Nc1ccc(F)c(F)c1F | -10.3% (inactive) | – |
| O=C(COC(=O)c1cnccn1)Nc1ccc(Cl)cc1C(F)(F)F | 4.23% (inactive) | – |
| CS(=O)(=O)N1CCN(c2ccc(C(=O)NC3C4CC5CC(C4)CC3C5)cc2[N+](=O)[O-])CC1 (centres undefined) | – | 11.2 µM (active) |
| O=C(NCCCN1CCOCC1)c1ccc(N2CCCC2)c([N+](=O)[O-])c1 | 1.42% (inactive) | – |
